The target in experiment [1] is Acetylcholinesterase (Homo sapiens) (UniProt P22303). The experiment is described as follows: Acetylcholinesterase (AChE) small molecule antagonists: colormetric cell-based qHTS assay (AID 1347395). Further: nearly all actives have a fitted effect of over 30% in size. The method, boiled down: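 Cells (SH-SY5Y, 2,000 per well) are seeded and left overnight at 37 C. Compound is added for 30 min, then DTNB and acetylthiocholine for a further 90 min at 37 C before absorbance-based thiocholine detection.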
Chain of Acetylcholinesterase (Homo sapiens) (P22303 whole entry, looked up): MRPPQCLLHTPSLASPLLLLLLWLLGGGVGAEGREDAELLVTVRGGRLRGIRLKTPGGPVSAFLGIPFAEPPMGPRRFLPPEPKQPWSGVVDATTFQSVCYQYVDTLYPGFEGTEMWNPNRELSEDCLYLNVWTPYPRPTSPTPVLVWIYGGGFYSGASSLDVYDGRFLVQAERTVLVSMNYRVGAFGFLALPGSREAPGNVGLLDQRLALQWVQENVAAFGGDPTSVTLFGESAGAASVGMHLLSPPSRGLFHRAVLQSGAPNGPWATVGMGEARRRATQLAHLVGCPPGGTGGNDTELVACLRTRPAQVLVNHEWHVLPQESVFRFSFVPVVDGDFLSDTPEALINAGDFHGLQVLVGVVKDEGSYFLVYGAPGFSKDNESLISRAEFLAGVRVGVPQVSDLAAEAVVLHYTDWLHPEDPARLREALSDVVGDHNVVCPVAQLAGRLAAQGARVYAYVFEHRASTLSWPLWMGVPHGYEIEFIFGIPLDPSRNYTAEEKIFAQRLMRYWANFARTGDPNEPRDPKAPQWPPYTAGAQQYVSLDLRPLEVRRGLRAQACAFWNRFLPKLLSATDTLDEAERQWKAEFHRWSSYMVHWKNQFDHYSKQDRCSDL
Background: In qHTS, concentration-response curves come from the screen itself.

Experiment [2] has the same target. The experiment can be described thus: Acetylcholinesterase (AChE) small molecule antagonists: enzyme-based qHTS assay (AID 1347397). Further: nearly all actives have a fitted effect of over 55% in size. As to conditions: Potency: AChE enzyme activity inhibition; outcome: AChE enzyme activity inhibition. The method, boiled down: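 Compound or DMSO vehicle was pin-transferred onto recombinant human AChE (50 mU/mL as dispensed) and left 30 min at room temperature. Acetylthiocholine with DTNB then started the reaction, read colorimetrically 10 min later.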

Experiment [3] shares this target. The experiment can be described thus: Acetylcholinesterase (AChE) small molecule antagonists: fluorescence cell-based qHTS assay (AID 1347398). Further: nearly all actives have a fitted effect of over 50% in size. Further: potency means the concentration at half of the fitted maximal effect. As to conditions: Potency: AChE activity; outcome: AChE activity. The method, boiled down: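 Using neuroblastoma SH-SY5Y cells as the enzyme source, test chemicals are preincubated 30 min at 37 C; AChE-driven acetylthiocholine cleavage is then quantified by thiocholine-dependent Thiolite Green fluorescence after 40 min at room temperature.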

Experiment [4] has the same target. The experiment can be described thus: Acetylcholinesterase (AChE) small molecule antagonists: enzyme-based qHTS assay with human liver microsomes (AID 1347399). Further: nearly all actives have a fitted effect of over 60% in size. As to conditions: Potency: qHTS inhibition; outcome: qHTS inhibition. The method, boiled down:
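Recombinant human AChE (50 mU/mL in the enzyme mix) and human liver microsomes (0.25 mg/mL final) were preincubated with compound and NADPH (0.25 mg/mL final) for 30 min at 37 C. Acetylthiocholine/DTNB was then added; thiocholine was read colorimetrically after 10 min at room temperature.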

A number with no mark means an inactive call. Inconclusive results are not listed. Active and inactive are the calls of the source. The call rests on the fitted dose curve. Positions of bridges follow the written chain, without caps; N, C: chain ends. Non-standard residues stand in square brackets, D forms with d. Residues, ends and D or L forms follow the SMILES beside them. hArg = N=C(N)NCCCC[C@H](N)C(=O)O; Mpa = O=C(O)CCS
On the % scale 0 is the no-effect control and ±100 the full control effect.

Take `O=Cc1c(Cl)cccc1Cl`: the Potency result in experiment [1], in experiment [2], in experiment [3] and in experiment [4] was “inactive” throughout.
As to `Cc1cc(NS(=O)(=O)c2ccc(N)cc2)nc(C)n1`, the Potency entry in experiment [1], in experiment [2], in experiment [3] and in experiment [4] was “inactive” throughout.
For `CCCCCC1CCC(=O)O1` (stereo not given), the Potency result in experiment [1], in experiment [2], in experiment [3] and in experiment [4] was “inactive” throughout.
In the case of `CCOCCn1c(N2CCCN(C)CC2)nc2ccccc21`, the Potency entry in experiment [1], in experiment [2], in experiment [3] and in experiment [4] was “inactive” throughout.
Turning to `CC(C)OC(=O)CCC(=O)OC(C)C`, the Potency entry in experiment [1], in experiment [2], in experiment [3] and in experiment [4] was “inactive” each time.
Take `CN(C)[C@@H]1C(=O)C(C(N)=O)=C(O)[C@@]2(O)C(=O)C3=C(O)c4c(O)cccc4C[C@H]3C[C@@H]12`: the Potency entry in experiment [1], in experiment [2], in experiment [3] and in experiment [4] was “inactive” in each case.
As for `c1ccc2c(c1)Oc1ccccc1S2`, the Potency entry in experiment [1], in experiment [2], in experiment [3] and in experiment [4] was “inactive” in each case.
`CC(C)CCCCCCc1ccc(OCCOCCO)cc1`: the Potency result in experiment [1], in experiment [2], in experiment [3] and in experiment [4] was “inactive” in each case.
For the molecule `CC(C)(O)CCc1ccccc1`, the Potency result in experiment [1], in experiment [2], in experiment [3] and in experiment [4] was “inactive” in each case.
On to `CCOC(=O)C(C)(C)Oc1ccc(Cl)cc1`, for which the Potency result in experiment [1], in experiment [2], in experiment [3] and in experiment [4] was “inactive” throughout.
Turning to `CCCCCCC(O)CCCCCCCCCCC(=O)OC` (stereo not given), the Potency result in experiment [1], in experiment [2], in experiment [3] and in experiment [4] was “inactive” throughout.
For the molecule `O=c1[nH]cnc2c1ncn2[C@@H]1O[C@H](CO)[C@@H](O)[C@H]1O`, the Potency entry in experiment [1], in experiment [2], in experiment [3] and in experiment [4] was “inactive” throughout.
With `CCc1ncc(C)[nH]1`, the Potency entry in experiment [1], in experiment [2], in experiment [3] and in experiment [4] was “inactive” each time.
For the molecule `C=C(C)C(=O)OCC(C)C`, the Potency entry in experiment [1], in experiment [2], in experiment [3] and in experiment [4] was “inactive” in each case.
`O=C1CCC/C=C\CCCCCCCCCC1`: the Potency result in experiment [1], in experiment [2], in experiment [3] and in experiment [4] was “inactive” each time.
Consider `NC(=O)[C@@H]1CSSCCC(=O)N[C@@H](CCCCN=C(N)N)C(=O)NCC(=O)N[C@@H](CC(=O)O)C(=O)N[C@@H](Cc2c[nH]c3ccccc23)C(=O)N2CCC[C@H]2C(=O)N1` ([Mpa][hArg]GDWPC-NH2; disulfide 1-7), for which the Potency entry in experiment [1], in experiment [2], in experiment [3] and in experiment [4] was “inactive” each time.
`O=C(O)c1cc2ccccc2cc1O`: the Potency entry in experiment [1], in experiment [2], in experiment [3] and in experiment [4] was “inactive” each time.
For the molecule `COCN(COC)c1nc(N(COC)COC)nc(N(COC)COC)n1`, the Potency entry in experiment [1], in experiment [2], in experiment [3] and in experiment [4] was “inactive” each time.
For the molecule `O=Cc1ccc([N+](=O)[O-])cc1`, the Potency result in experiment [1], in experiment [2], in experiment [3] and in experiment [4] was “inactive” throughout.
On to `COc1cc(CCC(C)=O)ccc1O`, for which the Potency result in experiment [1], in experiment [2], in experiment [3] and in experiment [4] was “inactive” each time.
For `COCCCCCCCCOCCC[Si](C)(O[Si](C)(C)C)O[Si](C)(C)C`, the Potency entry in experiment [1], in experiment [2], in experiment [3] and in experiment [4] was “inactive” each time.
As for `CC(C)=CCC/C(C)=C/CC/C(C)=C/C(=O)OCC(=O)[C@@]1(O)CC[C@H]2[C@@H]3CCC4=CC(=O)C=C[C@]4(C)[C@H]3[C@@H](O)C[C@@]21C`, the Potency result in experiment [1], in experiment [2], in experiment [3] and in experiment [4] was “inactive” throughout.
With `Nc1nc2c(ncn2CCC(CO)CO)c(=O)[nH]1`, the Potency result in experiment [1], in experiment [2], in experiment [3] and in experiment [4] was “inactive” in each case.
Consider `CC(C)CC(C)(C)C`, for which the Potency entry in experiment [1], in experiment [2], in experiment [3] and in experiment [4] was “inactive” in each case.
`CC1=C(O)C(=O)CO1`: the Potency entry in experiment [1], in experiment [2], in experiment [3] and in experiment [4] was “inactive” in each case.
As to `CCCC(=O)CC`, the Potency result in experiment [1], in experiment [2], in experiment [3] and in experiment [4] was “inactive” each time.
For the molecule `Cc1coc2ccccc2c1=O`, the Potency result in experiment [1], in experiment [2], in experiment [3] and in experiment [4] was “inactive” throughout.
`O=C1[C@@H]2[C@H]3CC[C@H](C3)[C@@H]2C(=O)N1CCCCN1CCN(c2ncccn2)CC1`: the Potency result in experiment [1], in experiment [2], in experiment [3] and in experiment [4] was “inactive” each time.
As to `CCCCCCCCCCCC(=O)N(CC)CC`, the Potency entry in experiment [1], in experiment [2], in experiment [3] and in experiment [4] was “inactive” each time.
As for `C=CCNc1nc(NCC=C)nc(N2CCN(C(c3ccc(F)cc3)c3ccc(F)cc3)CC2)n1`, the outcome in experiment [1], in experiment [2], in experiment [3] and in experiment [4] was inactive.
As for `CN1C(CSCC(F)(F)F)Nc2cc(Cl)c(S(N)(=O)=O)cc2S1(=O)=O` (stereo not given), the Potency result in experiment [1], in experiment [2], in experiment [3] and in experiment [4] was “inactive” in each case.
Take `O=C1NC(c2ccccc2)(c2ccccc2)C(=O)N1COP(=O)(O)O`: the Potency result in experiment [1], in experiment [2], in experiment [3] and in experiment [4] was “inactive” each time.
With `CC/C=C\CCOC(=O)c1ccccc1O`, the Potency result in experiment [1], in experiment [2], in experiment [3] and in experiment [4] was “inactive” in each case.
On to `O=C1C=CC(=O)N1c1ccccc1`, for which the Potency result in experiment [1], in experiment [2] and in experiment [4] was “inactive” throughout. Also, the Potency in experiment [3] was 35.6 µM (active).
In the case of `CCCCCCCCOc1ccc(C(=O)c2ccccc2)c(O)c1`, the Potency entry in experiment [1], in experiment [2], in experiment [3] and in experiment [4] was “inactive” each time.
With `CC(C)=CCCC(C)CCO` (stereo not given), the Potency result in experiment [1], in experiment [2], in experiment [3] and in experiment [4] was “inactive” each time.
`CCCCCCCCCCCCCCCCCCO`: the Potency entry in experiment [1], in experiment [2], in experiment [3] and in experiment [4] was “inactive” each time.
Take `OCC1CC2CC1C1CCC(CO)C21` (stereo not given): the Potency result in experiment [1], in experiment [2], in experiment [3] and in experiment [4] was “inactive” in each case.
Take `C=Cc1ccc(OC(C)=O)cc1`: the Potency entry in experiment [1], in experiment [2], in experiment [3] and in experiment [4] was “inactive” each time.
With `COc1ccc(C(=O)N2CCN(CC(=O)N3CCOCC3)CC2)cc1`, the Potency entry in experiment [1], in experiment [2], in experiment [3] and in experiment [4] was “inactive” in each case.
On to `CCN(CCO)CCCC(C)Nc1ccnc2cc(Cl)ccc12` (stereo not given), for which the activity, negative = inhibition in experiment [1] was -5.02% [at 10.5 µM]. Also, the activity change, negative = inhibition in experiment [2] was -2.76% [at 10.5 µM]; in experiment [3], -7.12% [at 10.5 µM]; in experiment [4], -0.168% [at 10.5 µM].
On to `O=C(O)CS`, for which the Potency entry in experiment [1], in experiment [2], in experiment [3] and in experiment [4] was “inactive” throughout.
Consider `C1CN(SSN2CCOCC2)CCO1`, for which the Potency result in experiment [1], in experiment [2], in experiment [3] and in experiment [4] was “inactive” in each case.
As for `CC(C)=CCO`, the Potency result in experiment [1], in experiment [2], in experiment [3] and in experiment [4] was “inactive” in each case.
In the case of `O=C(Oc1ccccc1)c1ccccc1`, the Potency result in experiment [1], in experiment [2], in experiment [3] and in experiment [4] was “inactive” in each case.
Turning to `CC(C)(C)c1ccc(C(=O)CCCCl)cc1`, the Potency entry in experiment [1], in experiment [2], in experiment [3] and in experiment [4] was “inactive” each time.
With `CCCCC(CC)COC(=O)CS` (stereo not given), the Potency result in experiment [1], in experiment [2], in experiment [3] and in experiment [4] was “inactive” in each case.
In the case of `Cn1cnc([N+](=O)[O-])c1Sc1ncnc2nc[nH]c12`, the Potency result in experiment [1], in experiment [2], in experiment [3] and in experiment [4] was “inactive” throughout.
Consider `CC(C)(C)C(=O)C(Oc1ccc(Cl)cc1)n1ccnc1` (stereo not given), for which the Potency result in experiment [1], in experiment [2], in experiment [3] and in experiment [4] was “inactive” each time.
As to `O=C(NOCC1CC1)c1ccc(F)c(F)c1Nc1ccc(I)cc1Cl`, the Potency result in experiment [1], in experiment [2], in experiment [3] and in experiment [4] was “inactive” throughout.
Regarding `O=NN(CCCl)C(=O)NCCCl`, the Potency entry in experiment [1], in experiment [2], in experiment [3] and in experiment [4] was “inactive” in each case.
In the case of `Cc1c[nH]c(=O)[nH]c1=O`, the Potency entry in experiment [1], in experiment [2], in experiment [3] and in experiment [4] was “inactive” in each case.
Consider `Brc1ccccn1`, for which the Potency result in experiment [1], in experiment [2], in experiment [3] and in experiment [4] was “inactive” each time.
Regarding `CCOC(=O)Cn1cccc1-c1nc(-c2ccc(OC)cc2)c(-c2ccc(OC)cc2)s1`, the Potency result in experiment [1], in experiment [2], in experiment [3] and in experiment [4] was “inactive” in each case.
In the case of `C[C@@H](NCCCc1cccc(C(F)(F)F)c1)c1cccc2ccccc12`, the Potency result in experiment [1], in experiment [2], in experiment [3] and in experiment [4] was “inactive” in each case.
In the case of `CCN1CN(CC)CN(CC)C1`, the Potency entry in experiment [1], in experiment [2], in experiment [3] and in experiment [4] was “inactive” in each case.
Consider `CCCCCCCCCOS(=O)(=O)O`, for which the Potency entry in experiment [1], in experiment [2], in experiment [3] and in experiment [4] was “inactive” throughout.
`CCN(CC)CC1CCCCN1CC(=O)N1c2ccccc2C(=O)Nc2cccnc21` (stereo not given): the Potency result in experiment [1], in experiment [2], in experiment [3] and in experiment [4] was “inactive” each time.
Regarding `CCn1ccc(NS(=O)(=O)c2ccc(N)cc2)nc1=O`, the Potency entry in experiment [1], in experiment [2], in experiment [3] and in experiment [4] was “inactive” in each case.
On to `Cc1ccc(C)c([N+](=O)[O-])c1`, for which the Potency entry in experiment [1], in experiment [2], in experiment [3] and in experiment [4] was “inactive” each time.
